# Experimental data as given in article PMC11062922 (Nature Chemical Biology, 2023).
# Like-named read-outs stand apart in the source and are kept apart here.
# Assays:
# Design in all cases: species or system human, MV4-11 + K-562 + COLO205 + SK-N-BE2 + OVCAR-8
# AURKA = details: read-out: apparent Kd; compound concentrations: 100 nM and 1000 nM (sheet 'Samples'), CATDS: 4.2728158523190798E-2; n = 1
# AURKB = details: read-out: apparent Kd; compound concentrations: 100 nM and 1000 nM (sheet 'Samples'), CATDS: 4.3580096723042298E-2; n = 1
# BUB1 = details: read-out: apparent Kd, compound concentrations: 100 nM and 1000 nM (sheet 'Samples'), n = 1
# CSNK1D = details: read-out: apparent Kd, compound concentrations: 100 nM and 1000 nM (sheet 'Samples'), n = 1
# CSNK1E = details: read-out: apparent Kd; compound concentrations: 100 nM and 1000 nM (sheet 'Samples'), CATDS: 4.0450014161249097E-2; n = 1
# DDR1 = details: read-out: apparent Kd; compound concentrations: 100 nM and 1000 nM (sheet 'Samples'), CATDS: 6.5674707070784599E-2; n = 1
# DDR2 = details: read-out: apparent Kd; compound concentrations: 100 nM and 1000 nM (sheet 'Samples'), CATDS: 3.7339921381228602E-2; n = 1
# EPHB6 = details: read-out: apparent Kd; compound concentrations: 100 nM and 1000 nM (sheet 'Samples'), CATDS: 3.6673450698806898E-2; n = 1
# FLT3 = details: read-out: apparent Kd; compound concentrations: 100 nM and 1000 nM (sheet 'Samples'), CATDS: 0.27087793421716799; n = 1
# FLT4 = details: read-out: apparent Kd; compound concentrations: 100 nM and 1000 nM (sheet 'Samples'), CATDS: 4.30316479834668E-2; n = 1
# GAK = details: read-out: apparent Kd, compound concentrations: 100 nM and 1000 nM (sheet 'Samples'), n = 1
# LIMK2 = details: read-out: apparent Kd; compound concentrations: 100 nM and 1000 nM (sheet 'Samples'), CATDS: 3.6080783188173302E-2; n = 1
# NQO2 = details: read-out: apparent Kd; compound concentrations: 100 nM and 1000 nM (sheet 'Samples'), CATDS: 0.178299559019577; n = 1
# PDGFRB = details: read-out: apparent Kd; compound concentrations: 100 nM and 1000 nM (sheet 'Samples'), CATDS: 5.3358090976632598E-2; n = 1
# RET = details: read-out: apparent Kd; compound concentrations: 100 nM and 1000 nM (sheet 'Samples'), CATDS: 0.111645797001171; n = 1
# RIPK2 = details: read-out: apparent Kd; compound concentrations: 100 nM and 1000 nM (sheet 'Samples'), CATDS: 3.9651452900350902E-2; n = 1
# RIPK3 = details: read-out: apparent Kd; compound concentrations: 100 nM and 1000 nM (sheet 'Samples'), CATDS: 3.2567224991893698E-2; n = 1
# SIK2 = details: read-out: apparent Kd; compound concentrations: 100 nM and 1000 nM (sheet 'Samples'), CATDS: 4.1786415024185397E-2; n = 1
# TGFBR1 = details: read-out: apparent Kd; compound concentrations: 100 nM and 1000 nM (sheet 'Samples'), CATDS: 3.3015845196466199E-2; n = 1
# TGFBR2 = details: read-out: apparent Kd; compound concentrations: 100 nM and 1000 nM (sheet 'Samples'), CATDS: 3.2296969977490597E-2; n = 1
# TNK1 = details: read-out: apparent Kd; compound concentrations: 100 nM and 1000 nM (sheet 'Samples'), CATDS: 4.85220574572469E-2; n = 1
# AXL = details: read-out: apparent Kd; compound concentrations: 100 nM and 1000 nM (sheet 'Samples'), CATDS: 0.14940898802630401; n = 1
# CLK1 = details: read-out: apparent Kd; compound concentrations: 100 nM and 1000 nM (sheet 'Samples'), CATDS: 0.22469270721715301; n = 1
# CLK2 = details: read-out: apparent Kd; compound concentrations: 100 nM and 1000 nM (sheet 'Samples'), CATDS: 0.32192475407013899; n = 1
# CLK4 = details: read-out: apparent Kd; compound concentrations: 100 nM and 1000 nM (sheet 'Samples'), CATDS: 0.19159631348183601; n = 1
# NTRK1 = details: read-out: apparent Kd; compound concentrations: 100 nM and 1000 nM (sheet 'Samples'), CATDS: 0.180805132487488; n = 1
# BMPR2 = details: read-out: apparent Kd; compound concentrations:100 nM and 1000 nM (sheet 'Samples'); n = 1
# JAK2 = details: read-out: apparent Kd; compound concentrations:100 nM and 1000 nM (sheet 'Samples'); n = 1
# PRKX = details: read-out: apparent Kd; compound concentrations:100 nM and 1000 nM (sheet 'Samples'); n = 1
# ROCK2 = details: read-out: apparent Kd; compound concentrations:100 nM and 1000 nM (sheet 'Samples'); n = 1
# CAMK2B = details: read-out: apparent Kd; compound concentrations: 100 nM and 1000 nM (sheet 'Samples'), CATDS: 1; n = 1
# CIT = details: read-out: apparent Kd; compound concentrations: 100 nM and 1000 nM (sheet 'Samples'), CATDS: 0.144210490801775; n = 1
# MAPK10 = details: read-out: apparent Kd; compound concentrations: 100 nM and 1000 nM (sheet 'Samples'), CATDS: 0.135593379838652; n = 1
# MAPK14 = details: read-out: apparent Kd; compound concentrations: 100 nM and 1000 nM (sheet 'Samples'), CATDS: 0.115463865520786; n = 1
# MAPK9 = details: read-out: apparent Kd; compound concentrations: 100 nM and 1000 nM (sheet 'Samples'), CATDS: 0.122740421728674; n = 1
# MAPKAPK2 = details: read-out: apparent Kd; compound concentrations: 100 nM and 1000 nM (sheet 'Samples'), CATDS: 0.10049167184689101; n = 1
structure (smiles),measurement,setting,value
CCCCc1nn2ncccc2c1-c1ccnc(Nc2ccc(N3CCN(C)CC3)cc2)n1 [GW684941X],potency estimated from few doses,AURKA,853 nM
same,potency estimated from few doses,AURKB,809 nM
same,potency estimated from few doses,BUB1; CATDS: 4.7022132934679002E-2,667 nM
same,potency estimated from few doses,CSNK1D; CATDS: 5.89125677268394E-2,400 nM
same,potency estimated from few doses,CSNK1E,993 nM
same,potency estimated from few doses,DDR1,320 nM
same,potency estimated from few doses,DDR2,1270 nM
same,potency estimated from few doses,EPHB6,1340 nM
same,potency estimated from few doses,FLT3,32.5 nM
same,potency estimated from few doses,FLT4,837 nM
same,potency estimated from few doses,GAK; CATDS: 7.8479207153445404E-2,227 nM
same,potency estimated from few doses,LIMK2,1420 nM
same,potency estimated from few doses,NQO2,58.6 nM
same,potency estimated from few doses,PDGFRB,496 nM
same,potency estimated from few doses,RET,122 nM
same,potency estimated from few doses,RIPK2,1050 nM
same,potency estimated from few doses,RIPK3,2080 nM
same,potency estimated from few doses,SIK2,906 nM
same,potency estimated from few doses,TGFBR1,1970 nM
same,potency estimated from few doses,TGFBR2,2150 nM
same,potency estimated from few doses,TNK1,618 nM
CC(C)S(=O)(=O)N1CCN(Cc2ccc3c(c2)nc(NC(=O)c2ccsc2)n3C[C@H](O)c2ccccc2)CC1 [GW635815X],potency estimated from few doses,AXL,1630 nM
same,potency estimated from few doses,CLK1,606 nM
same,potency estimated from few doses,CLK2,328 nM
same,potency estimated from few doses,CLK4,843 nM
same,potency estimated from few doses,NTRK1,964 nM
CC1=C(C(=O)Nc2ccc3[nH]ncc3c2)C(c2ccc3ccccc3c2)CC(=O)N1 (stereo not drawn) [GSK270822A],potency estimated from few doses,BMPR2,2080 nM
same,potency estimated from few doses,JAK2,754 nM
same,potency estimated from few doses,PRKX,1630 nM
same,potency estimated from few doses,ROCK2,67.9 nM
Cc1ccc2c(-c3ccnc(Nc4ccc5c(c4)OCCO5)n3)c(-c3ccc(C(F)(F)F)cc3)nn2n1 [GW832467X],potency estimated from few doses,CAMK2B,475 nM
Fc1ccc(-c2nn3c(OCC(F)(F)F)cccc3c2-c2ccncc2)cc1 [GW514784X],potency estimated from few doses,BUB1; CATDS: 0.17934012366879401,448 nM
same,potency estimated from few doses,CIT,646 nM
same,potency estimated from few doses,CSNK1D; CATDS: 0.10890792541592099,1160 nM
same,potency estimated from few doses,GAK; CATDS: 0.122345585139645,890 nM
same,potency estimated from few doses,MAPK10,725 nM
same,potency estimated from few doses,MAPK14,1010 nM
same,potency estimated from few doses,MAPK9,884 nM
same,potency estimated from few doses,MAPKAPK2,1420 nM
